aDG glyco up – increases alpha dystroglycan glycosylation; actives 0.22% (n = 360,000); activation, % at 10 µM; AID 624168; Pro5-aDG cells, alpha-DG glycosylation AlphaScreen (IIH6); 0% Pro5, 100% B10-LARGE cell signal;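 active means activation of at least 8% versus controls, or a plate z-score of at least 8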;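 further: Pro5 are CHO cells carrying HIG-tagged alpha-DG that lacks glycosylation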
SUMO Mot1 rescue – SUMOylation pathway inhibition by Mot1-301 growth rescue; S. cerevisiae Mot1-301 growth rescue, ATP luminescence, 38.5C; percent above DMSO median, 100 means doubled; actives 1% (n = 320,000); growth rescue, % at 18.8 µM; AID 2716;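 active means every valid replicate shows activation above 250% relative to neutral control wells; inactive means the rest, any valid replicate at or below 250%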;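 further: OY570 slx delta 5 strain wells were the positive control but not used for scaling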
ARNT TACC3 PPI – disruptors of human ARNT/TACC3 interaction | actives 0.66% (n = 390,000) | AID 623870 | AlphaScreen His-ARNT PAS-B/GST-TACC3 binding, luminescence; TACC3 fragment carries E629A point mutation | Q9Y6A5 | inhibition, % at 9.99 µM;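 active means mean inhibition of replicates at least 50% and at least half of replicates each reaching 50%; inconclusive means half or more replicates reach 50% but mean below 50%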;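 further: 0% = complete ARNT plus TACC3 wells and 100% = ARNT alone without TACC3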
Bfl-1 A1 inh – inhibitors of the anti-apoptotic protein A1, read as caspase activation; caspase activation, % (no concentration beside the values); MEF A1-2A-BIM cells, Caspase-Glo 3/7 luminescence, 3 h; percent of clofoctol response, vehicle zero; actives 0.066% (n = 330,000); AID 2462;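 active means over half of replicate activation scores above 10%, or exactly half above 10 with the replicate mean above 10; inconclusive means replicate mean below 10 yet half the replicates above 10; inactive means over half of replicates below 10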
AI-2 QS modul – Vibrio harveyi AI-2 quorum sensing modulation; actives 0.4% (n = 300,000); activity change, % at 7.5 µM; Vibrio harveyi JMH597 AI-2 luminescence/OD600 ratio, 9 h; hits give low values; strain lacks LuxN and CqsS sensors; 0 = neutral-control median; in the data active means activity change below about -75%, passing the limit was not always enough; inconclusive means no clear call, values can overlap the other calls;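 further: luminescence divided by OD600 gain over 9 h not by final OD600 alone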
Yeast Mot1 SUMO – SUMO pathway inhibitors in yeast Mot1-301 growth; shares compounds with SUMO Mot1 rescue; S. cerevisiae Mot1-301 galactose growth, ATP luminescence, 24 h; -100 = growth of slx-deleted rescue strain; growth activity, percent, % at 42 µM; 2,300 tested, under 10 active; AID 493004;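 active means Signal drops as the depositor expects, and the fitted half-maximal dose is no more than ten times the top valid tested dose; inconclusive means Poor fit, or a flat curve whose signal drops by 30% to 70%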;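 further: more negative values mean stronger growth rescue toward the control strain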
Starred values were filed as active, the others as inactive; u = inconclusive; x = no result given; + = active, no number; ! = not confirmed by another sample. In the library only some 1.8% were active in any assay of this set; here they are far more common.

SMILES	aDG glyco up	SUMO Mot1 rescue	ARNT TACC3 PPI	Bfl-1 A1 inh	AI-2 QS modul	Yeast Mot1 SUMO
O=C1CSC(c2ccc(F)c(F)c2)N1c1ccccc1F (stereo not given)	0.0	890.5*	-11.9	0.6	33.2	0.2
COCCCNCC(O)COc1cccc2[nH]c(C)cc12 (stereo not given)	-0.2	773.0*	3.4	0.0	11.8	0.3
CCn1c(SCC(=O)Nc2ccc(OCc3ccccc3)cc2)nnc1-c1ccco1	0.0	836.5*	3.7	1.4	32.6	0.8
C/C=C(/C(=C/C)c1ccc(O)cc1)c1ccc(O)cc1	0.5	-4.9	-2.0	1.3	3.9	x
CCOc1ccc(/C(O)=C2\C(=O)C(=O)N(c3ccccn3)C2c2ccccc2F)c(C)c1 (stereo not given)	-0.1	x	x	x	x	x
O=C(c1ccccc1)c1c[nH]c(C(=O)NCc2cccnc2)c1	0.0	69.7	-5.9	-0.6	16.8	x
O=C(O)/C=C/C(=O)NNC(=O)c1ccccc1Br	0.0	-14.1	-11.4	1.1	19.8	x
O=C(c1cc(-c2ccccc2)on1)N1CCc2ccccc2C1	-0.1	25.6	-13.6	0.0	-41.0	x
CC(=O)Nc1cc(C(C)C)c(O)c(C(C)C)c1	0.1	14.6	18.0	0.2	10.5	x
COc1ccc(N=Nc2cc(C)c(O)c(CN3CCCCC3)c2)cc1	-0.4	-13.1	36.4	0.2	15.0	x
Cc1cc(C(=O)OCC(=O)Nc2ccccc2C(F)(F)F)on1	-0.2	-4.3	26.1	-0.2	x	x
CC(=O)Nc1nc(-c2ccc([N+](=O)[O-])cc2)cs1	0.1	-1.2	-3.6	0.0	17.5	x
COc1cccc(C(=O)NCc2ccc(-c3nc4ccccc4s3)cc2)c1	1.2	374.6*	-5.3	-0.7	9.7	0.2
CO[C@@H]1CN(C)C(=O)c2cc(NC(C)=O)ccc2OC[C@@H](C)N(C(=O)C2CCOCC2)C[C@@H]1C	x	x	-5.9	x	x	x
CCCCc1nnc(NC(=O)CSc2nc(O)c(-c3ccccc3)c(=O)[nH]2)s1	0.6	630.8*	-2.0	1.6	37.5	0.8
CN(CC(=O)N1CCc2[nH]c3ccc(F)cc3c2C1)CC1OCCO1	x	736.2*	x	0.3	33.3	0.2
Cc1cc(C)cc(OC(=O)CS(=O)c2ccc(C(F)(F)F)cc2[N+](=O)[O-])c1 (stereo not given)	-0.1	511.2*	-6.0	0.4	39.5	-0.7
COCC(=O)Nc1c(C(=O)Nc2ccc3c(c2)OCO3)oc2ccccc12	-0.2	414.9*	-0.9	0.8	22.6	-0.5
CC(C)c1ccc(NC(=O)C(c2ccc3c(c2)OCO3)N2CCC3(CC2)OCCO3)cc1 (stereo not given)	0.4	5.9	-3.0	1.5	-3.9	x
Cc1cccc(OCc2nnc(SCC(=O)O)n2-c2ccccc2)c1	-0.1	+	-0.7	1.0	11.2	0.7
CCOC(=O)c1ccc(NC(=O)NCc2ccc(OC)cc2)cc1	-0.1	6.5	-3.5	0.6	-26.3	x
c1ccc2c3c([nH]c2c1)C(C1CCCCC1)N(Cc1ncc[nH]1)CC3 (stereo not given)	-0.4	-7.8	x	0.4	26.4	x
COc1ccc(Cl)cc1C(=O)NCCc1ccc(S(=O)(=O)NC(=O)NC2CCCCC2)cc1	-0.2	390.4*!	1.2	0.3	35.0	-0.4
Cc1sc2ncnc(Nc3ccccc3)c2c1C	0.0	370.8*	-1.8	0.6	17.0	-0.3
COc1cccc(-c2ocnc2C(=O)Nc2ccc3c(c2)CCC3)c1	-0.1	430.3*	-1.6	-0.4	12.4	0.0
SMILES	aDG glyco up	SUMO Mot1 rescue	ARNT TACC3 PPI	Bfl-1 A1 inh	AI-2 QS modul	Yeast Mot1 SUMO
CCC(=NCc1ccco1)c1c(C(F)(F)F)[nH]n(-c2nc3ccccc3s2)c1=O	0.0	-20.0	-2.0	-8.2	17.0	x
CCCCc1ccc(NC(=S)NCc2cccs2)cc1	0.2	572.8*	2.2	0.6	-17.5	-1.1
Cn1ccsc1=NC(=O)c1ccc(S(C)(=O)=O)c([N+](=O)[O-])c1	1.5	173.6	6.7	-1.2	53.8	x
CO[C@H]1CN(C)C(=O)c2ccc(NS(=O)(=O)CC(F)(F)F)cc2OC[C@H](C)N(Cc2cccnc2)C[C@@H]1C	x	x	-9.9	x	x	x
COc1ccc(N2C(=O)CC(NCc3cccs3)C2=O)cc1 (stereo not given)	0.1	358.9*	x	0.3	0.3	0.7
C[C@H]1CN([C@@H](C)CO)S(=O)(=O)c2ccc(C#CC3CC3)cc2O[C@H]1CN(C)C(=O)CC1CC1	x	x	1.5	x	x	x
CC1CN(S(=O)(=O)c2cccc(C(=O)N(C)C3CCN(C)CC3)c2)CC(C)O1 (stereo not given)	-0.2	4.9	-0.1	-0.3	x	x
CC(C)CCc1noc(CN2CCC(CCN3CCCC3=O)CC2)n1	0.0	3.1	-4.0	0.2	12.0	x
C=CCOC(=O)C(C#N)c1nc2ccccc2nc1N1CCN(Cc2ccccc2)CC1 (stereo not given)	-0.5	501.2*	-4.2	-1.1	12.2	-0.3
CC(NC(=O)CCc1nnc(-c2ccc(-c3ccccc3)cc2)o1)c1nc2ccccc2[nH]1 (stereo not given)	0.4	451.7*	-8.4	0.5	7.6	-0.4
CC(C)(C)C1CCC(=O)N(CCOc2ccccc2)CC1 (stereo not given)	0.2	224.8	0.5	0.8	4.1	x
CCOc1ccccc1CN1CCN(Cc2ccon2)CC1CCO (stereo not given)	0.0	816.7*	-3.2	0.0	9.8	0.1
COc1ccccc1NC(=O)Nc1ccc(Cl)c(S(=O)(=O)Nc2ccccc2OC)c1	-0.1	389.6*	0.3	1.0	20.5	0.3
CCOc1ccc(C(=O)Oc2cc(C)[nH]c(=O)c2[N+](=O)[O-])cc1	0.0	5.4	-7.9	0.2	19.5	x
Cc1noc(C)c1COc1cccc(C(=O)Nc2ccc3c(c2)OCO3)c1	0.0	-18.0	4.4	0.4	38.6	x
CC1=C(C(=O)OCc2ccccc2)C(c2ccccc2)NC(=O)N1 (stereo not given)	-0.1	-1.2	1.1	0.5	10.9	x
O=C(NCCc1c[nH]c2ccccc12)c1cc(S(=O)(=O)N2CCCCC2)ccc1N1CCOCC1	-0.2	449.5*	2.3	1.0	8.1	-0.3
COc1ccc2c(c1)[C@H]1[C@H](CO2)[C@H](c2ccccc2)[C@]2(C)C(=O)Nc3ccc(C)cc3C(=O)N12	-0.1	598.4*	-3.3	1.3	x	-0.8
CCOC(=O)N1N=C(CC)CC1(O)C(F)(F)F (stereo not given)	0.2	11.0	1.4	-0.1	15.3	x
O=C(COC(=O)c1ccc([N+](=O)[O-])s1)Nc1ccccc1	0.0	-0.8	2.3	-0.1	u	x
